# An excerpt weighted towards active compounds, which were near 1.5% of everything screened.
# Epigenetic derep: derepresses silenced GFP reporter in murine cells; murine LDR cells, GFP reporter derepression, 30 h; Potency, µM (highest dose often 53.9 µM), usual class: activators; 0.2% of 280,000 active; further: nearly all actives have a fitted effect of over 60% in size
#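 GFP-positive cell count by laser-scanning cytometry (objects 20–120 um) after 30 h, 37 C compound exposure of murine LDR cells; reporter is CMV-GFP integrated at a silenced locus, inducible by HDAC or DNMT inhibitors.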
# LMNA splice mod: changes lamin A minigene splicing in HeLa cells; HeLa LMNA splicing GFP/RFP minigene ratio, 48 h; Potency, µM (highest dose often 46.1 µM), hits mostly inhibitors; 0.01% of 200,000 active; active means well fitted inhibition curve with a large enough effect in the signal ratio, with a control signal flat, not every such curve was filed as active; inconclusive means small, poorly fitted or top-dose-only effect, or effect the other way, or a change in a side signal; the % refers to the signal ratio
#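 S3 HeLa cells stably expressing lamin A-EGFP splicing minigene plus DsRed2, 600 cells/well, 48 h compound exposure at 37C. Laser-scanning cytometry; analysed as GFP (500-530 nm)/RFP (575-640 nm) total intensity ratio; 0.5% DMSO vehicle.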
# HttQ103 aggreg: reduces HttQ103-GFP aggregates in PC12 cells | PC12 HttQ103-GFP aggregates, Acumen cytometry, 40 h | Potency, µM (titrated, usually from 46.1 µM), most hits filed as inhibitors | 1.1% of 220,000 active | AID 1688; further: nearly all actives have a fitted effect of over 60% in size
#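 Read-out: GFP aggregate count by laser scanning cytometer (488 nm excitation, 500-530 nm emission, 1–25 µm objects >6 SD above background). Cells: PC12, inducible HTTex1-Q103-GFP, 100 nM tebufenozide; compounds titrated.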
# HTT ATP protect: Huntington cell model cytoprotection by ATP luminescence | PC12 HTT-Q103 induced, cytoprotection, ATP luminescence, 40 h | 0.14% of 230,000 active | Potency, µM (series often up to 56.4 µM), actives largely listed as activators | AID 1471; further: nearly all actives have a fitted effect of over 45% in size
#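 Compounds were screened for protection of PC12 cells against cell death after tebufenozide induction (100 nM final) of mutant Huntingtin exon 1 (Q103) fused to GFP.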
# NPSR antagonist: antagonists of human neuropeptide S receptor cAMP signaling. CHO-NPSR cells, cAMP TR-FRET, antagonist mode. Potency, µM (doses to about 38.3 µM), hits mostly inhibitors. 1% of 220,000 active. AID 1461; further: nearly all actives have a fitted effect of over 50% in size
# Target sequence (Q6W5P4 whole entry, looked up): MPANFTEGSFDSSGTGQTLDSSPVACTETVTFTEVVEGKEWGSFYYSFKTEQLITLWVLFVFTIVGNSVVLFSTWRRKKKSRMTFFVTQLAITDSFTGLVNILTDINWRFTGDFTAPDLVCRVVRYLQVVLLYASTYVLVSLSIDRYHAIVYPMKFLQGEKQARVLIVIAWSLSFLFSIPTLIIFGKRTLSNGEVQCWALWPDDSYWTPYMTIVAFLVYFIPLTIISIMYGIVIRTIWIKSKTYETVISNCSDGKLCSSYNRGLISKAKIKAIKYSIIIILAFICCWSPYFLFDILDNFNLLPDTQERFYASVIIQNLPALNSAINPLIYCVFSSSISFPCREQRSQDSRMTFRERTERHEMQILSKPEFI
# Hits are given with their value; 0 = inactive; ? = inconclusive; - = not tested or not shown; ! = not active in a repeat; [ ] = dose if it differs, or a comment. Unless noted, the call rests on the fitted dose curve; in most records, active means well fitted curve in the direction sought with a large enough effect; inconclusive means small, poorly fitted or top-dose-only effect, or another doubt; inactive means no such curve, though single readings can be large; an effect the other way counts as inactive or inconclusive.
SMILES,Epigenetic derep,LMNA splice mod,HttQ103 aggreg,HTT ATP protect,NPSR antagonist
CCn1cc(C(=O)NCc2cccc(F)c2)c(=O)c2cc(F)c(N3CCN(C(=O)c4ccco4)CC3)cc21,0,?,0,0,10µM
COc1ccccc1N1CCN(Cc2cc(COC(C)C)c3cccnc3c2O)CC1,3.55µM,-,-,-,-
Cc1ccc2c(c1)Cc1c(nc(-c3ccc(Cl)cc3)nc1SCC(=O)N1CCCCC1)O2,0,-,-,-,-
O=C(c1nnsc1S(=O)(=O)c1ccc(Cl)cc1)N1CCOCC1,?,?,13µM,0,0
COc1ccccc1N1CCN(CCN(C(=O)c2ccc(I)cc2)c2ccccn2)CC1,-,-,-,0[1.9 µM],-
CCOC(=O)c1nn(-c2ccc(Cl)cc2Cl)c(=N)c(C#N)c1C,11.2µM,-,0[9.22 µM],0[10 µM],0
Cc1ccc(S(=O)(=O)Nc2ccc3nc(C)sc3c2)cc1,0,?,14µM,0,0
CCc1nnc(SCC(=O)Nc2cccc(C(F)(F)F)c2)c2cc3oc(C)cc3n12,0,-,-,-,-
CCn1ccc2cc(OC)ccc2c1=S,0,0,0,0,0
Cc1ccc([N+](=O)[O-])cc1N/C=C1\CCCCC1=O,3.55µM,-,?,0,0
COc1cccc(C(=O)Oc2c(CN3CCOCC3)cc(Cl)c3cccnc23)c1,4.5µM,?,11µM,0[10 µM],10µM
CC1(C)Cc2c(sc3nc(-c4cccs4)n(N)c(=O)c23)CO1,0,?,10µM,0,0
CCOc1ccc(C(=O)N/N=C(/C)C2C(=O)c3ccccc3C2=O)cc1,0,0,10µM,0[10 µM],0
O=C(Nc1nc(-c2cccc([N+](=O)[O-])c2)cs1)C(c1ccccc1)c1ccccc1,0,0,16µM,0[10 µM],0
CC(/C=C/c1ccccc1)=N\Nc1nc(C)cc(C)n1,0,?,0,-,0
CCN1CCN(C2=CC3=CC(=C(C#N)C#N)CCC3CC2)CC1 (configuration not stated),1.41µM,?,2.82µM,-,0
O=C(/C=C/c1ccco1)Oc1cc(Br)cc(/C=N/NC(=O)c2ccccc2O)c1,0,?,2.24µM,0[10 µM],0
CN[C@@H]1[C@H](O[C@H]2[C@H](O[C@H]3[C@H](O)[C@@H](O)[C@H](N=C(N)N)[C@@H](O)[C@@H]3N=C(N)N)O[C@@H](C)[C@]2(O)C=O)O[C@@H](CO)[C@H](O)[C@H]1O,0,0,0,?,-
O=c1c2sc3ccccc3c2n(Cc2cccc(Cl)c2)c(=O)n1Cc1ccc(F)cc1,0,-,-,-,-
O=C(NC1CCCCC1)N1CCCC(c2nc(-c3ccc(S(=O)(=O)N4CCCC4)cc3)no2)C1 (configuration not stated),0,0,0,0,0
Cc1ccccc1OCC(=O)Nc1sc(C(=O)Nc2cccc(C)c2C)c(C)c1C#N,0,0,0,0,4µM
Cc1ccc(S(=O)(=O)Nc2ccc3nc(N)sc3c2)cc1,0,?,?,0[10 µM],0
COc1ccccc1N=Nc1nc(-c2ccccc2)c(-c2ccccc2)[nH]1,0,?,?,0[1.9 µM],13µM
CCN(CC)S(=O)(=O)c1cc([N+](=O)[O-])ccc1N=Nc1c(O)[nH]c2ccccc12,17.8µM,0,0,0[10 µM],0
Cc1ccc(F)c(C2C3C=CCC(c4cccc(-c5ccc(N(C)C)cc5)c4)C3C(=O)N2Cc2ccccc2)c1 (configuration not stated),0,-,3.16µM,0[10 µM],0
SMILES,Epigenetic derep,LMNA splice mod,HttQ103 aggreg,HTT ATP protect,NPSR antagonist
CCN(c1ccc(NS(=O)(=O)c2cc(Cl)ccc2Cl)cc1)C(C)C,0,?,10µM,0[10 µM],0
CC(=O)Nc1ccc(SCC(=O)c2c(N)n(Cc3ccccc3)c(=O)n(C)c2=O)cc1,0,-,0[9.22 µM],0[10 µM],0
O=C1c2sc3nc4ccccc4n3c2C(=O)N1c1ccccc1Cl,0,0,0,0,10µM
COc1ccc(/C=C/N(CCc2ccc(OC)c(OC)c2)C(C)=O)cc1,0[10.1 µM],-,-,0[10 µM],-
COCCn1c(N2CCN(c3ccccc3)CC2)nc2c1c(=O)n(C)c(=O)n2C,0,0,0[9.22 µM],2µM,0
O=C(c1cnn2c1NC(c1ccco1)CC2C(F)(F)F)N1CCN(c2cccc(Cl)c2)CC1 (configuration not stated),0,?,22.4µM,0[0.074 µM],0
Cc1ccc(SCC(=O)N2c3ccccc3Sc3ccccc32)cc1,0,0,16µM,0,?
COc1ccc(Cc2nnc(N/N=C/c3ccc(O)cc3)[nH]c2=O)cc1OC,0,?,1.12µM,0[10 µM],0
Cc1cccnc1Nc1nc(-c2ccccn2)cs1,?,?,?,0[10 µM],0.794µM
O=c1c(Cl)cc(Cl)nn1-c1ccccc1,0,?,18µM,0[10 µM],0
CCCC(=O)Nc1nc(C)c(-c2csc(Nc3cc(OC)ccc3OC)n2)s1,0,?,?,0,0
Cc1ccc(-c2csc(=Nc3cccnc3)n2CCCn2ccnc2)cc1C,0,?,3.5µM,0[10 µM],0
Cc1nc2ccccn2c1-c1csc(NCc2ccco2)n1,0,?,5.6µM,0,0
COc1cc(C(=O)Oc2c(CN3CCOCC3)cc(Cl)c3cccnc23)cc(OC)c1OC,?,?,?,0,0
CCOc1ccc(OCC)c(NC(=O)C2CCN(S(=O)(=O)c3cn(C)cn3)CC2)c1,0,0,-,-,-
Cn1c(=O)c2cc(C(=O)NCCCN3CCN(c4ccccc4F)CC3)sc2c2ccccc21,0,-,-,-,-
COc1ccc(C(=O)NCc2oc(-c3ccccc3)cc2C(=O)O)cc1,0,0,3.16µM,0[0.074 µM],0
CCOC(=O)c1c(C)oc2ccc(OCC(N)=O)cc12,0,?,0,0[10 µM],0
Cc1cccc(CCNC(=O)c2ccc(CSCc3cccc(Cl)c3)o2)c1,0,?,-,-,-
C/C=C\C1=C(CO)C(=O)[C@@H]2OC2C1=O (some centres not stated),0[10.1 µM],-,-,0[10 µM],-
COc1cc(NS(=O)(=O)c2ccc(NC(=S)NC(=O)/C=C/c3ccc(F)cc3)cc2)ncn1,0,-,0[9.22 µM],0[10 µM],0[7.67 µM]
N#C/C(=N\Nc1ccccc1Cl)C(=O)c1ccccc1,0,0,?,0,0
Cc1cc(C)c(C#N)c(SCC(=O)Nc2ccccc2C)n1,0,0,0[9.22 µM],0[10 µM],0
N#Cc1cc(NC(=O)c2ccc(F)cc2)c(=O)n2c1[nH]c1ccccc12,0,?,14µM,0,0
Cn1c(=O)c2c(nc(NCCc3ccccc3)n2Cc2ccc(Cl)cc2)n(C)c1=O,0,-,-,-,-
SMILES,Epigenetic derep,LMNA splice mod,HttQ103 aggreg,HTT ATP protect,NPSR antagonist
Cc1ccc(CNC(=O)c2ccc(Cn3c(=O)c4ccccc4n(CC(=O)Nc4ccc(C)cc4C)c3=O)cc2)cc1,0,-,-,-,-
Cc1cccnc1Nc1nc(-c2ccc(O)cc2O)cs1,0,?,0,0,0
Cc1c(C(=O)NCc2ccccc2)sc2nc3n(c(=O)c12)CCC3,0,?,-,-,-
CCC(O)OC(O)CC (configuration not stated),-,-,-,0,-
CC1(C)CC(NCCN2CCN(C3=CC(=C(C#N)C#N)CC(C)(C)C3)CC2)=CC(=C(C#N)C#N)C1,0,-,0,0,0
CSc1ccc2c(c1)N(CCC1CCCCN1C)c1ccccc1S2 (configuration not stated),0,?,?,?,12.6µM
Cn1c(=O)c2c(nc(NCCO)n2C)n(C)c1=O,0,0,0,0,0
